Out of some 320,000 compounds screened, about 3,100 (0.97%) were called active. The sample holds actives, similar compounds and a random draw of the others, so the mix is not that of the screen. Unmarked numbers belong to inactive results.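 How the source made its calls: active means mean replicate inhibition of at least 70% and a set share of replicates each scoring 70 or more; inconclusive means meets just one of the two criteria; inactive means fails both criteria.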 Non-standard residues stand in square brackets, D forms with d. Residues, ends and D or L forms follow the SMILES beside them. ξ: configuration not given here. Ac5c = NC1(C(=O)O)CCCC1; ξS = NC(CO)C(=O)O

For this test, the target named is Scavenger receptor class B member 1 (Mus musculus) (UniProt Q61009). The test can be described thus: mouse SR-BI DiI-HDL uptake blockers – ldlA[mSR-BI] cells, fluorescence, single point, primary screen (AID 488896).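 Further: 0% = median of neutral control wells and 100% = median of positive control wells.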 As to conditions: ldlA[mSR-BI] CHO cells, 3 h, at 12.5 µM, hits give high values.
Sequence of Scavenger receptor class B member 1 (Mus musculus) (Q61009 whole entry, looked up): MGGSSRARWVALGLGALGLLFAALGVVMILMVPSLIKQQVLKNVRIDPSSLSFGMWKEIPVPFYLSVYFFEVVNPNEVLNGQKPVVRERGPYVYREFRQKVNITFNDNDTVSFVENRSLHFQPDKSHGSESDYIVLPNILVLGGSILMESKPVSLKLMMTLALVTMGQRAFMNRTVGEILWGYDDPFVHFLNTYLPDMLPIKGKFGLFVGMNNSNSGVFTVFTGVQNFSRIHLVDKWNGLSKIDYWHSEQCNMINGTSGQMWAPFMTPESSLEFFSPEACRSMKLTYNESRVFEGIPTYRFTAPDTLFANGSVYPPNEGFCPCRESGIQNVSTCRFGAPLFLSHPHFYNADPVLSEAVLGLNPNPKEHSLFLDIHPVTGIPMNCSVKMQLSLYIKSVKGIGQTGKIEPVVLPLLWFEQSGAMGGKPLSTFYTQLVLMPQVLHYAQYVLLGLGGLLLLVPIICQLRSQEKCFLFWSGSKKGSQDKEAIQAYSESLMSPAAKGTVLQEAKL
Regarding `C[C@]12CCC(=O)C=C1C=CC1C2CC[C@@]2(C)C1CC[C@@]21CCC(=O)O1` (some centres undefined), the inhibition is -3.73%. Consider `CCCn1c(C(O)c2ccc(OCC)cc2)nc2ccccc21` (centres undefined), for which the inhibition is 14%. As for `CC1=NN(C(=O)c2ccccc2Br)C(O)(c2cccnc2)C1` (centres undefined), the inhibition was -13.8%.

In the case of `CCCC(O)(c1ccccc1)C(c1ccccc1)c1ccccn1` (centres undefined), the inhibition was 11.7%. To `Cc1cc(N2CCCC2)ccc1NC(=O)COc1ccc(Cl)cc1` belongs 75.9% (active); to `COc1ccc2sc(-c3ccc(N(C)C)cc3)c(-c3ccc4cc[nH]c4c3)c2c1`, 85% (active); to `Cc1ccc(OC(=O)CCC(=O)Nc2ccc(Br)cc2)cc1`, -15.2%. For the compound `Cc1cccc(-c2nc(Nc3ccc(O)cc3)c3ccccc3n2)c1`, the inhibition is 74.9% (active). For `CCN(CC)CCCC(C)n1c2nc(=O)[nH]c(=O)c-2nc2cc(Cl)ccc21` (centres undefined), the inhibition is 9.9%. To `O=C1/C(=C\c2ccc([N+](=O)[O-])cc2)CS(=O)(=O)C/C1=C/c1ccc([N+](=O)[O-])cc1` belongs 17.7%; to `COC(=O)Cc1c(-c2[nH]c3ccccc3c2CC(=O)OC)[nH]c2ccccc12`, 37.9%. Take `O=C1COc2c1ccc(O)c2O`: the inhibition is -17.3%.

Consider `O=C(O)C(c1cccs1)C1(O)CCCCC1` (centres undefined), for which the inhibition is -15.2%. To `O=C(NOCc1ccccc1)c1cccc([N+](=O)[O-])c1` belongs -13.8%; to `O=C1Nc2ccc(Br)cc2/C1=N/N=C/C1=C(N2CCOCC2)C(=C\c2ccccc2)/CC1`, 147% (active); to `CN(C)CCNC(=O)c1ccc(Cl)c2cc3ccccc3nc12`, -8.43%.

Consider `O=C(Cc1ccc(S(=O)(=O)N2CCOCC2)s1)Nc1ccc(Br)c(C(F)(F)F)c1`, for which the inhibition was -43.4%. As for `COc1ccc(/C=C2/C(=O)N(c3ccccc3)N=C2C)c(OC)c1`, the inhibition is 30.7%.

In the case of `O=C(NCc1ccco1)c1ccc(Cn2c(=O)c3sccc3n(Cc3ccc(F)cc3)c2=O)cc1`, the inhibition is 28.8%. Next, `Cc1nc2ccc(N)nc2nc1C`: 22.1%. Next, `CCOC(=O)C(CO)NC(=O)C1(NC(C)=O)CCCC1` (centres undefined) (Ac-[Ac5c]-[ξS]-OEt): -1.77%. To `CCCCN1C(=O)/C(=C/C=C2/C=Cc3ccccc3N2CC)SC1=S` belongs 146% (active); to `CSc1ncnc2c1ncn2CC(=O)C1CCC2C3CCC4=CC(=O)CCC4(C)C3CCC12C` (centres undefined), -12.4%. Consider `Nc1ccc2[nH]c(=S)sc2c1`, for which the inhibition was 5.71%.

As usually defined, the inhibition is the change of the read-out against control, counted positive when it falls.

For the origin of these results see PubChem BioAssay AID488896 (Broad Institute, 2010).
